We go through eight compounds from PubChem BioAssay (Tox21).

Assay [1] is described as follows: Nuclear factor erythroid 2-related factor 2/antioxidant responsive element (Nrf2/ARE) small molecule agonists: qHTS cell viability counter screen in human keratinocytes (AID 1919968; active means well fitted curve in the direction sought with a large enough effect in the repeat runs; an effect the other way counts as inactive or inconclusive; further: nearly all actives have a fitted effect of over 55% in size). The procedure, abridged: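 Fluorescence read-out from CellTiter-Fluor after 1 h at 37 C. Wells held HaCaT-derived ARE-luciferase reporter cells (1,500/well) treated 23 h with DMSO-dissolved compounds. Run in the same wells as the luciferase agonist read.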
(In general: qHTS replaces the single test concentration by a dilution series.)

Assay [2] in a line: Nuclear factor erythroid 2-related factor 2/antioxidant responsive element (Nrf2/ARE) small molecule agonists: luciferase reporter gene qHTS assay in human keratinocytes (AID 1919969). Further: nearly all actives have a fitted effect of over 35% in size. Further: potency means the concentration at half of the fitted maximal effect. In general terms: A reporter such as luciferase makes a cellular process visible.
In assay [3] the target is KiSS-1 receptor (Homo sapiens) (UniProt Q969F8). Briefly: Human kisspeptin (KISS1R) small molecule agonists, calcium flux assay in KISS1R-HEK293 cells (AID 1920064; active means well fitted curve in the direction sought with a large enough effect in the repeat runs; an effect the other way counts as inactive or inconclusive). The procedure, abridged:
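Calcium flux read-out: kinetic fluorescence at Ex/Em=480/540, 1 s intervals over 3 min, after pin-tool compound addition to dye-loaded KISS1R-HEK293 cells. Fifteen concentrations, triplicates.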
A general note: Calcium assays in cells follow changes in intracellular calcium, usually with a dye or a luminescent sensor.

Assay [4] in a line: G protein-coupled receptor (GPCR) small molecule agonists, calcium flux assay: HEK293 wild type cell line counter screen (AID 1920065). The procedure, abridged: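 Agonist mode; 18 h seeding at 37 C, 1 h dye load at 37 C; compounds pinned from DMSO, ATP as positive control; kinetic fluorescence 480/540 nm, 3 min, 1 s reads; 15 concentrations, triplicate.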
A short description of assay [5]: p53 small molecule agonists, cell-based qHTS assay with rat liver microsomes (AID 1963578). The method in brief:
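Metabolic activation is supplied by rat liver microsomes with NADPH (each 0.5 mg/mL final). p53RE-bla cells incubate with compound 16 h at 37 C; reporter activity is measured by LiveBLAzer fluorescence.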

Assay [6] is described as follows: p53 small molecule agonists, cell-based qHTS assay with rat liver microsomes: qHTS cell viability counter screen (AID 1963580). Further: nearly all actives have a fitted effect of over 45% in size. The method in brief: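 Cytotoxicity counter screen: intracellular ATP read by CellTiter-Glo luminescence in the p53 reporter wells. HCT-116 p53RE-bla cells were treated for 16 h at 37 C alongside rat liver microsomes and NADPH, each 0.5 mg/mL final.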

In assay [7] the target is 5-hydroxytryptamine receptor 2A (Homo sapiens) (UniProt P28223). As to the kind of experiment: 5-hydroxytryptamine receptor 2A (HTR2A) small molecule antagonists, cell-based qHTS assay (AID 1963586). Further: nearly all actives have a fitted effect of over 45% in size. The method in brief: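 CHO cells stably expressing human HTR2A were plated for 18 h at 37 C, then loaded with calcium dye for 1 h. Compounds were preincubated 5 min at room temperature before DOI (4 nM solution) was added. Kinetic fluorescence was read for 3 min.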
5-hydroxytryptamine receptor 2A (Homo sapiens), sequence (P28223 whole entry, looked up): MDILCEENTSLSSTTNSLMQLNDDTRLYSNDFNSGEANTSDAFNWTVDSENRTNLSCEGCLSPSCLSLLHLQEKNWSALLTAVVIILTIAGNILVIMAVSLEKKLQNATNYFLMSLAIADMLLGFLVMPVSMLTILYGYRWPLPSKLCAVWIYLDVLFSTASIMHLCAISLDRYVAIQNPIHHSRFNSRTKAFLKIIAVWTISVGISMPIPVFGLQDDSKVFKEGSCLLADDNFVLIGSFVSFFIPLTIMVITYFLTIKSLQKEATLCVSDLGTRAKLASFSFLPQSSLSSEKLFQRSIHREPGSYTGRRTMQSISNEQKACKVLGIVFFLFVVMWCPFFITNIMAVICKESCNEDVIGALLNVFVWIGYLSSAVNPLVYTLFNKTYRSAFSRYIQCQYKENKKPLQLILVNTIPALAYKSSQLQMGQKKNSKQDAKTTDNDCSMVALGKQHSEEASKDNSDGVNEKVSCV

Assay [8] has the same target. As to the kind of experiment: 5-hydroxytryptamine receptor 2A (HTR2A) small molecule agonists, cell-based qHTS assay (AID 1963587). Further: nearly all actives have a fitted effect of over 30% in size. The procedure, abridged:
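Kinetic calcium-flux fluorescence (2 min, 1 sec intervals) after compound addition in agonist mode. HTR2A-CHO cells were cultured 18 h, then dye-loaded 1 h at 37 C.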

Assay [9] concerns the target Muscarinic acetylcholine receptor M1 (Homo sapiens) (UniProt P11229). Briefly: Cholinergic receptor muscarinic 1 (CHRM1) small molecule antagonists, cell-based qHTS assay (AID 1963588). Further: nearly all actives have a fitted effect of over 40% in size. The procedure, abridged:
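Compounds were tested at 15 concentrations in three independent runs. Dye-loaded CHRM1-CHO cells were exposed 5 min at room temperature before stimulation by acetylcholine added at 50nM. Intracellular calcium was read kinetically on FDSS for 3 min.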

A short description of assay [10]: cAMP Responsive Elements (CRE) small molecule agonists, cell-based qHTS assay (AID 1963590). The procedure, abridged:
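Beta-lactamase reporter readout: LiveBLAzer B/G FRET substrate, 2 h at room temperature, added after 3 h compound treatment of CRE-bla HEK 293T cells at 37 C/5% CO2.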

Assay [11] has as its target Beta-2 adrenergic receptor (Homo sapiens) (UniProt P07550). Briefly: Adrenergic beta2 receptor (ADRB2) small molecule antagonists, cell-based qHTS assay (AID 1963592). Further: nearly all actives have a fitted effect of over 50% in size. Further: potency means the concentration at half of the fitted maximal effect. The procedure, abridged:
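Assay format: CHO-ADRB2 cells, 18-20hr seeding at 37C/5% CO2, then compound plus 1nM isoproterenol agonist mix for 0.5hr RT. Homogeneous time-resolved fluorescence cAMP detection after 1hr, expressed as 665/615 nm ratio.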

The target in assay [12] is D(2) dopamine receptor (Homo sapiens) (UniProt P14416). As to the kind of experiment: Dopamine D2 receptor (DRD2) small molecule agonists, cell-based qHTS assay (AID 1963594). Further: nearly all actives have a fitted effect of over 35% in size. The method in brief: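 cAMP accumulation in DRD2-HEK293 cells measured by HTRF after 1 h detection; compounds added 10 min before NKH477 (200nM […]) forskolin-analogue stimulation, 30 min at room temperature, with Ro20-1724 present at 0.1 mM final.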
D(2) dopamine receptor (Homo sapiens), sequence (P14416 whole entry, looked up): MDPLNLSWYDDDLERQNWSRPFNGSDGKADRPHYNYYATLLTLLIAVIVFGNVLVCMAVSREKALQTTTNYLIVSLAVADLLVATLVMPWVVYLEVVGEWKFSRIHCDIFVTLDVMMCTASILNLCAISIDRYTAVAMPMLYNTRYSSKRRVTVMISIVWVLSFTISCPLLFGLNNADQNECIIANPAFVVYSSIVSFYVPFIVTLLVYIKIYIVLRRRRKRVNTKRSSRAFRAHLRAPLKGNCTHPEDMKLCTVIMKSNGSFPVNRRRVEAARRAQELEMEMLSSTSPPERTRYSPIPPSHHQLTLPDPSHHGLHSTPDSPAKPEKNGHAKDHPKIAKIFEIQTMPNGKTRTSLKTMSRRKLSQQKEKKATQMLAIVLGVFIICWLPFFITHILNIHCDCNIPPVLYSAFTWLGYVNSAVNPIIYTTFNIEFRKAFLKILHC

The target is the same in assay [13]. Briefly: Dopamine D2 receptor (DRD2) small molecule antagonists, cell-based qHTS assay (AID 1963595; active means well fitted inhibition curve with a large enough effect in the signal ratio in the repeat runs, with a control signal flat; the % refers to the signal ratio). The procedure, abridged:
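Human DRD2 antagonist qHTS measuring cAMP by HTRF. The cells are exposed to compound for 10 min, then to NKH477 (200 nM) and quinpirole (12 nM) for 30 min at RT, with Ro20-1724 (0.1 mM) present throughout.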

Assay [14] in a line: p53 small molecule agonists, cell-based qHTS assay with human liver microsomes: qHTS cell viability counter screen (AID 1963579). Further: nearly all actives have a fitted effect of over 45% in size. The procedure, abridged:
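After the 460/530 nm beta-lactamase read, CellTiter-Glo was added to the same wells and luminescence measured after 30 min at room temperature, giving viability of p53RE-bla cells treated 16 h with compounds plus microsomes and NADPH.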

A short description of assay [15]: p53 small molecule agonists, cell-based qHTS assay: qHTS cell viability counter screen (AID 1963581). Further: nearly all actives have a fitted effect of over 45% in size. The procedure, abridged: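 Cytotoxicity read-out: ATP-based luminescence (CellTiter-Glo, 30 min RT) measured in the same wells as the p53 reporter assay, HCT-116 p53RE-bla cells, 16 h compound exposure at 37 C.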
Assay [16] can be described thus: p53 small molecule agonists, cell-based qHTS assay (AID 1963582; active means well fitted activation curve with a large enough effect in the signal ratio in the repeat runs, not every such curve was filed as active; the % refers to the signal ratio). The procedure, abridged: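 Fluorescence intensity read-out of a beta-lactamase reporter under a p53 response element. Cells were exposed to DMSO-dissolved compounds for 16 h at 37 C, then developed with FRET substrate for 2 h at RT.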
The target of assay [17] is Muscarinic acetylcholine receptor M1 (Homo sapiens) (UniProt P11229). As to the kind of experiment: Cholinergic receptor muscarinic 1 (CHRM1) small molecule agonists, cell-based qHTS assay (AID 1963589). Further: nearly all actives have a fitted effect of over 35% in size. The procedure, abridged: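 Calcium flux read-out: kinetic fluorescence at 1 sec intervals after pin-tool compound addition to dye-loaded CHRM1-CHO cells (human M1). Agonist mode; 15 concentrations tested in triplicate independent runs.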
Muscarinic acetylcholine receptor M1 (Homo sapiens), sequence (P11229 whole entry, looked up): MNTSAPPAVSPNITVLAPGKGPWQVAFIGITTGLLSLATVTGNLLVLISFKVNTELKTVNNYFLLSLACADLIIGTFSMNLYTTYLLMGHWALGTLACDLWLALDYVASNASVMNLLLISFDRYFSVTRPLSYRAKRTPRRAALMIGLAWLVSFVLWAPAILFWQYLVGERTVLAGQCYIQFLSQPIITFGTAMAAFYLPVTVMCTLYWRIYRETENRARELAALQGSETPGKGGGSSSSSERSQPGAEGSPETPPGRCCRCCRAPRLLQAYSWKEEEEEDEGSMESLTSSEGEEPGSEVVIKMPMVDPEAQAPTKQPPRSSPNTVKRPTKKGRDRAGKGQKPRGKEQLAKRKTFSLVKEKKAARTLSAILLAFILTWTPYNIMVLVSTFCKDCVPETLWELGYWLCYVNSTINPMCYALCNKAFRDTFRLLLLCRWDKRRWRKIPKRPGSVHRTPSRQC

A short description of assay [18]: cAMP Responsive Elements (CRE) small molecule antagonists, cell-based qHTS assay (AID 1963591; active means well fitted inhibition curve with a large enough effect in the signal ratio in the repeat runs, not every such curve was filed as active; the % refers to the signal ratio). The method in brief:
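HEK293T CRE-bla; 18 h preincubation; compound pin-transfer; NKH477 0.25 uM final, 3 h, 37 C; LiveBLAzer FRET substrate 2 h RT.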

Assay [19] is described as follows: p53 small molecule agonists, cell-based qHTS assay with human liver microsomes (AID 1963577).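 Further: p53 response element beta-lactamase reporter cells with liver microsomes plus NADPH.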 The procedure, abridged:
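Steps: plate p53RE-bla cells, incubate 5 h at 37 C; add compound in DMSO; add microsomes (0.5 mg/mL final) and NADPH (0.5 mg/mL final); incubate 16 h at 37 C; add LiveBLAzer, 2 h RT; read fluorescence.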

Unmarked numbers belong to inactive results. Inconclusive results are not listed. The source made the active and inactive calls. Unless noted, the call rests on the fitted dose curve.

Beta-2 adrenergic receptor (Homo sapiens), sequence (P07550 whole entry, looked up): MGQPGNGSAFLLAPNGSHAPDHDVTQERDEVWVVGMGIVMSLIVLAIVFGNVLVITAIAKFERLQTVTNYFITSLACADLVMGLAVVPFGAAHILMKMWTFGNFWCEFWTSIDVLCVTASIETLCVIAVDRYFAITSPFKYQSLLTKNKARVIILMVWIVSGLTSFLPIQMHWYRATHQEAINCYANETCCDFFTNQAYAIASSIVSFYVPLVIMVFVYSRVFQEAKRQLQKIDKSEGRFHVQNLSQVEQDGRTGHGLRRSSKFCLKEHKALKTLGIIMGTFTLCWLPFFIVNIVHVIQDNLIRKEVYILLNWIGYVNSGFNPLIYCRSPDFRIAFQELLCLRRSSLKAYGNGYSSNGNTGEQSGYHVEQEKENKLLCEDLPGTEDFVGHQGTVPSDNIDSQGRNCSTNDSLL
KiSS-1 receptor (Homo sapiens), sequence (Q969F8 whole entry, looked up): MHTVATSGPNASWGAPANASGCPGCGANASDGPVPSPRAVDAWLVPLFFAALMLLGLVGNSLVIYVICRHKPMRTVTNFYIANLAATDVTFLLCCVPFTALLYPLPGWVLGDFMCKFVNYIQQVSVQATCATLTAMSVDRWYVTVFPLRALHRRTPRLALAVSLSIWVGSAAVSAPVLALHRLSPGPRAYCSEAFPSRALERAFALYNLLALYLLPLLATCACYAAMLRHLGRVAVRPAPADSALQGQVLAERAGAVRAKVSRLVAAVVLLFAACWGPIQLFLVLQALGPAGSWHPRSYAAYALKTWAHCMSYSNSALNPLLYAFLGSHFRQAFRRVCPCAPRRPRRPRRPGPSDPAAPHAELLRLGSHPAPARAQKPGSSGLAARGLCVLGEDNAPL

In the case of `CN(C)CCCOc1nn(Cc2ccccc2)c2ccccc12`, the Potency result in [1], in assay [2], in [5], in assay [6], in assay [7] and in [8] was “inactive” in each case. For the same compound, the Potency entry in assay [9], in [10], in assay [12] and in assay [13] was “inactive” throughout. For the same compound, the outcome in [3] and in assay [4] was inactive. Further, the Potency in [11] was 26.6 µM (active).
As to `CCN(CC)C(=O)Nc1ccc(OCC(O)CNC(C)(C)C)c(C(C)=O)c1` (configuration not stated), the Potency result in assay [1], in assay [2], in assay [5], in assay [14], in assay [6] and in assay [15] was “inactive” throughout. Further, the Potency entry in assay [16], in [7], in assay [8], in [9], in assay [17] and in [18] was “inactive” throughout. The Potency result in [13] is “inactive”. The outcome in assay [3] and in assay [4] was inactive. The Potency in assay [11] was 0.0473 µM (active).
In the case of `O=C(O)Cc1ccccc1Oc1ccc(Cl)cc1Cl`, the Potency result in assay [1], in [2], in [19], in [5], in assay [6] and in assay [15] was “inactive” in each case. Also, the Potency entry in [8], in assay [9], in [17], in assay [18], in assay [11] and in [12] was “inactive” in each case. Moreover, the Potency result in [13] is “inactive”. Besides, the result in assay [3] and in [4] was inactive.
In the case of `CCOC(=O)[C@H](CCc1ccccc1)N[C@@H](C)C(=O)N(CC(=O)O)C1Cc2ccccc2C1`, the Potency entry in assay [1], in [2], in [5], in assay [14], in assay [6] and in assay [16] was “inactive” each time. Moreover, the Potency entry in assay [7], in [8], in assay [9], in assay [17], in assay [11] and in assay [12] was “inactive” in each case. Further, the Potency entry in assay [13] was “inactive”. The result in assay [3] and in assay [4] was inactive.
As for `CCc1ccc(O)c(OC)c1`, the Potency entry in assay [1], in assay [2], in assay [19], in [14], in [6] and in assay [15] was “inactive” each time. Moreover, the Potency result in assay [16], in assay [7], in assay [8], in assay [9], in assay [17] and in assay [10] was “inactive” throughout. For the same compound, the Potency entry in [18], in assay [11], in [12] and in assay [13] was “inactive” in each case. In addition, the outcome in assay [3] and in assay [4] was inactive.
With `Cc1c(C)c([N+](=O)[O-])c(C(C)(C)C)c([N+](=O)[O-])c1C`, the Potency result in assay [1], in assay [2], in [19], in assay [5], in assay [14] and in assay [6] was “inactive” in each case. Also, the Potency entry in assay [15], in assay [7], in assay [9], in assay [10], in [18] and in assay [11] was “inactive” each time. The Potency entry in assay [12] and in assay [13] was “inactive” each time. The outcome in assay [3] was inactive.
As to `O=C(Nc1ccccc1)c1cc([N+](=O)[O-])ccc1Cl`, the Potency entry in [1], in [19], in assay [5], in assay [14], in [6] and in [7] was “inactive” in each case. Further, the Potency result in [8], in assay [9], in assay [17], in assay [11], in assay [12] and in assay [13] was “inactive” in each case. Moreover, the Potency in assay [2] is 61.1 µM (active). Moreover, the result in assay [3] was inactive.
For the compound `O=C(Nc1ccc(Cl)c(Cl)c1)C1CC1`, the Potency entry in [1], in assay [2], in [19], in [5], in [6] and in assay [15] was “inactive” in each case. The Potency entry in assay [16], in [7], in assay [8], in assay [9], in assay [17] and in assay [10] was “inactive” in each case. Also, the Potency entry in assay [12] and in assay [13] was “inactive” in each case. Further, the outcome in [3] and in [4] was inactive.
